GLP1R inv ag: inverse agonists of human GLP-1 receptor; HEK293 GLP-1R CRE-luciferase, luminescence, 24 h; GLP-1R form is constitutively active; AID 624417; actives 1.6% (n = 410,000); Potency, µM (series often up to 38.3 µM), inactives show top-dose activity change, negative = inhibition, usual class: inhibitors; note: % is set by controls: 0 for no effect and ±100 for the full control effect; nearly all actives have a fitted effect of over 55% in size
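HEK293 cells stably co-expressing a cAMP-responsive luciferase reporter and constitutively active GLP-1R were seeded, incubated 12 h, then exposed to compounds for 24 h at 37 C. Luminescence was read 12 min after detection reagent; inverse agonists lower signal.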
GLP1R ag: GLP-1 receptor (human) agonism. AID 624172. P43220. Potency, µM (highest dose often 45.6 µM), without a hit: at the top dose activation, usual class: activators. actives 0.007% (n = 380,000). HEK293 GLP-1R CRE-luciferase, luminescence, 4-6 h; cells express a hypersensitive GLP-1R form; note: % of control where 0% means no effect
VP16 counter: counter-screen for ROR gamma inhibitors: Gal4-VP16 reporter; Drosophila S2 Gal4-VP16 UAS-luciferase, luminescence, 20 h; Potency, µM (doses to about 53.6 µM), for the others: top-dose activity, negative = inhibition, usual class: inhibitors; actives 3.5% (n = 310,000);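 note: Gal4-VP16 expression switched on by copper sulfate through the metallothionein promoter; % is set by controls: 0 for no effect and ±100 for the full control effect; nearly all actives have a fitted effect of over 50% in size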
HEK293 tox: cytotoxicity in counter-screen for GLP-1R inverse agonists | actives 0.13% (n = 410,000) | AID 624418 | HEK293 cAMP-luciferase reporter cells, luminescence, 24 h | Potency, µM (titrated, usually from 38.3 µM), for the others: at the highest dose activity change, negative = inhibition, actives largely listed as inhibitors;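 note: loss of luciferase light is scored as toxicity; % is set by controls: 0 for no effect and ±100 for the full control effect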
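Quantitative HTS format, 1536 wells, 200 cells/uL seeded. Compounds: 23 nL, 24 h, 37 °C. Detection: luciferase reagent, luminescence at 12 min RT; decreased signal taken as cytotoxic.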
RORgamma inh: inhibitors of mouse ROR gamma transcriptional activity; AID 2551; Drosophila S2 Gal4-RORgamma UAS-luciferase reporter, 20 h; P51450; actives 5.4% (n = 310,000); Potency, µM (top dose mostly 53.6 µM), for the others: top-dose activity change, negative = inhibition, most hits filed as inhibitors; note: % is set by controls: 0 for no effect and ±100 for the full control effect; nearly all actives have a fitted effect of over 60% in size
Target sequence (P51450 whole entry, looked up, the tested form may be a part): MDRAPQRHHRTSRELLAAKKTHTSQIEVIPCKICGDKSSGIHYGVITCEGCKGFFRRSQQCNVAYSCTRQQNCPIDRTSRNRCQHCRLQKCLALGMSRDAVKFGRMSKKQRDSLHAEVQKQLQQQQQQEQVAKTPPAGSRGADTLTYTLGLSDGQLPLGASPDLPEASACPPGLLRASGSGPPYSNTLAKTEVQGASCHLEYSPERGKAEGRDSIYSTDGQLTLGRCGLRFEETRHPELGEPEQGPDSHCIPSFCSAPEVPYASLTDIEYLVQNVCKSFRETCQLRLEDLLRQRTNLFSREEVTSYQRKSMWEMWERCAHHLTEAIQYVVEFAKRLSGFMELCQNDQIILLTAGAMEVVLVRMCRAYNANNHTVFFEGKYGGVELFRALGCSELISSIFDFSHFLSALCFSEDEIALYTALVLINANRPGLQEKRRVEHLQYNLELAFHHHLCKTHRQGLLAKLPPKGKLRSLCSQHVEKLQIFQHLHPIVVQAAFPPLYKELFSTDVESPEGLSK
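Luminescence from a UAS-regulated Photinus luciferase reporter in stably transfected Drosophila Schneider cells is measured; decreased signal marks ROR gamma inhibition. Fusion expression is induced by 700 uM copper sulfate for 20 hr.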
* = called active by the depositor; ? = inconclusive; / = no result given; ! = repeats disagree; [ ] = another dose, or the depositor's remark. Compounds with a hit are over-represented: about 5.9% of the library has one in this group of screens. Calls come from the whole dose curve; as a rule, active = well fitted curve in the direction sought with a large enough effect; inconclusive = small, poorly fitted or top-dose-only effect, or another doubt; inactive = no such curve, though single readings can be large; an effect the other way counts as inactive or inconclusive. Potency is the fitted concentration of half-maximal effect.

SMILES	GLP1R inv ag	GLP1R ag	VP16 counter	HEK293 tox	RORgamma inh
O=C(NCCc1ccc(Cl)cc1)C1COc2ccccc2C1 (configuration not stated)	?	/	/	13%	/
CCc1ccc(-c2nc(CSCC(=O)NCc3ccco3)c(C)o2)cc1	?	5%	2µM*	6%	0.4µM*
COC(=O)[C@H](CC(C)C)NC(=O)c1ccc(NC[C@@H](N)CS)cc1-c1cccc2ccccc12	/	/	-26%	/	-8%
COc1ccc(C2=Nn3c(nnc3-c3ccc(OC)c(OC)c3)SC2)cc1	/	/	-1%	/	-1%
CCOC(=O)C1CCN(C(=S)Nc2ccc(CC)cc2)CC1	-2%	6%	?	3%	11µM*
CCc1ccc(C2/C=C\CNC(c3ccccc3)C(=O)N2Cc2ccc(C)cc2)cc1 (configuration not stated)	/	/	-6%	/	-26%
O=C(NCCc1ccccc1)c1cccc(Br)n1	/	/	12%	/	21%
O=C1CCCc2ccccc2N1Cc1ccc(Cl)cc1Cl	11µM*	-6%	-16%	-1%	9%
Cc1cc(=O)n2nc(N3CCCC(C(=O)NCCc4ccccc4)C3)sc2n1 (configuration not stated)	13%	0%	1%	5%	0%
O=S(=O)(c1ccc(Br)cc1)c1nc(-c2cccs2)oc1SCc1ccccc1F	?	/	/	-11%	/
CN(C1CCCCC1)S(=O)(=O)c1ccc(NC(=S)NC(=O)c2cccs2)cc1	?	-2%	?	3%	5.6µM*
CN(C)C(CNC(=S)Nc1ccc(Cl)cc1)c1cccnc1 (configuration not stated)	-7%	9%	5%	-1%	9%
CCc1cccc(CC)c1NC(=O)CN(C)S(=O)(=O)c1ccc2c(c1)n(C)c(=O)c(=O)n2C	7%	/	/	7%	/
C/C(=N\NC(=O)c1ccccc1)c1cccc(Br)c1	3%	4%	?	-13%	-121%
CN(C)CCNc1ncnc2c1sc1nc(-c3ccccc3)c3c(c12)CCCC3	?	-10%	2.8µM*	?	?
O=C(N/N=C/c1cc(Br)cc([N+](=O)[O-])c1O)c1ccc(NC(=O)c2ccc(F)cc2)cc1	10%	-1%	11µM*	-6%	8.9µM*
N#CC(c1ccc(Cl)cc1)c1ccc2c(C(F)(F)F)cc(C(F)(F)F)nc2n1 (configuration not stated)	7.1µM*	0%	?	7.9µM*	-92%
CCN(Cc1ccccc1)Cc1c(O)ccc2c(=O)c(-c3ccc(Cl)cc3)coc12	5%	/	/	-5%	/
Cc1ccc(-n2cc(CN3CCC(CO)(Cc4cccc(C(F)(F)F)c4)CC3)cn2)cc1	?	-4%	?	?	18µM*
COc1ccc(/C=C/C(=O)CC(O)(c2ccccc2)C(F)(F)F)cc1 (configuration not stated)	?	-3%	?	-18%	14µM*
COC(=O)C/C=C\[C@@H](C)[C@@H](/C=N\O[C@@H](C)c1cc(-c2c(C)cc(C)cc2C)no1)NS(=O)(=O)c1ccc(C)cc1	/	/	-8%[10 µM]	/	-15%[10 µM]
C/C(=N/NC(=O)CN(c1ccccc1)S(=O)(=O)c1ccccc1)c1ccccc1O	?	0%	0.79µM*	?	0.71µM*
Cc1ccc(C)c(N2CN(CCC3=CCCCC3)CNC2=S)c1	?	9%	4.5µM*	?	3.2µM*
Cc1onc(-c2ccccc2Cl)c1C(=O)N1CCN(c2ccccc2)CC1	0%	-2%	5%	5%	-6%
CCn1ncc(Br)c1C(=O)Nc1ccn(C23CC4CC(CC(C4)C2)C3)n1	7.9µM*	15%	-8%	8%	10%
COc1cccc(CNCCc2c[nH]c3ccccc23)c1OCc1ccccc1	?	2%	-19%	?	8%
Clc1ccccc1CSc1cc2c(nn1)-c1ccccc1CC2	10µM*	-4%	-7%	2%	9%
N#Cc1cccc(-c2cc(NCc3cccs3)ncn2)c1	/	/	-7%	/	?
Cc1cc(C)n(-c2nc(NCC(C)O)c3c4c(sc3n2)COC(C)(C)C4)n1 (configuration not stated)	0%	-1%	10µM*	?	3.2µM*
O=C(N/N=C/c1cc(Br)cc(Br)c1O)c1ccncc1	?	2%	-26%	73%	4µM*

Screening results deposited in PubChem by National Center for Advancing Translational Sciences (NCATS).
